# Laboratory results published in PubChem BioAssay AID624297 (National Center for Advancing Translational Sciences (NCATS), 2012).
# Hit rate of the full screen: of about 340,000 compounds, about 6,200 (1.8%) were called active. Roughly 10% stayed inconclusive and do not appear here. The sample holds actives, similar compounds and a random draw of the others, so the mix is not that of the screen. Unmarked numbers belong to inactive results. Calls follow the shape of the dose curve; as a rule, active = well fitted activation curve with a large enough effect; inconclusive = small, poorly fitted or top-dose-only effect; inactive = no such curve, though single readings can be large or run the other way.
# Experiment: A quantitative high throughput screen for small molecules that induce DNA re-replication in SW480 colon adenocarcinoma cells. Also: nearly all actives have a fitted effect of over 55% in size. As to re-replication activation: % of control where 0% means no effect.
# Conditions: Hoechst DNA content imaging, 48 h; series mostly up to 46.1 µM; re-replication activation: at the top concentration
# Description: H Molecular Libraries Probe Production Network [MLPCN] NIH Chemical Genomics Center [NCGC] MLPCN Grant: Fast Track K99 CA136555 Assay Provider: Melvin DePamphilis, NICHD, NIH Assay Overview Eukaryotic cells normally restrict genome duplication to once per cell division. When this process is aberrant, DNA re-replication occurs when cells reinitiate DNA replication before the first round of replication is complete. DNA re-replication induces the DNA damage response, arrests cell proliferation, and triggers apoptosis. The cell cycle components cyclin A, Cdt-1, Cdc6 and geminin are critical regulators of this process and their misregulation results in DNA re-replication in normal and cancer cells. To identify compounds that induce re-replication in normal cells, an image-based assay was used to measure DNA content of nuclei, as detected by the fluorescent DNA binding dye, Hoechst. Cell nuclei were imaged by a fluorescence scanning plate imager and compounds that induce DNA re-replication were identified by the increase of nuclei with elevated fluorescence intensity
# For screening, 250 cells in 5 uL/well were dispensed into black clear 1536-well plates (Aurora) using a solenoid-based dispenser. Following transfer of 23 nL compound or DMSO vehicle by a pin tool, the plates were incubated 48 hr at 37 C and 5% CO2. After addition of 1 uL/well Hoescht stain, the plates were incubated 40 min at 37 C, 5% CO2 and total intensity of fluorescent objects (nuclei) were enumerated by an Acumen Explorer Ex3 (TTP LabTech) fluorescence scanning plate imager (405 nm excitation, 500-530 nm emission). Keywords: NIH Roadmap, MLPCN, MLI, MLSMR, qHTS, NCGC, DNA replication, cancer
# Potency is read from the fitted curve at half-maximal effect.
Compound,re-replication activation,Potency
O=C(CNC(=O)c1cc(S(=O)(=O)N2CCOCC2)ccc1N1CCCC1)Nc1ccc(F)c(F)c1,-6.04%,
COC(=O)CSC1=C(C#N)C(c2ccccc2OC)C(C(=O)OC)C(=O)N1 (configuration not stated),0.322% [at 9.22 µM],
O=C(Nc1c[nH]c(=O)[nH]c1=O)OCc1ccccc1,-3.99%,
CCCCN(CCCC)CC(O)Cn1c2ccccc2c(=O)c2ccccc21 (configuration not stated),,7.31 µM (active)
COc1ccc(Br)cc1/C=N/Nc1ccc(S(=O)(=O)Nc2ccccc2C(=O)O)cc1[N+](=O)[O-],-2.84%,
O=C(CN1C(=O)c2ccc([N+](=O)[O-])cc2C1=O)Nc1nnc(C2CC2)s1,-0.538%,
Cc1ccc(OCCNC(=O)c2cccc(S(=O)(=O)N3CCN(Cc4ccccc4)CC3)c2)cc1,11.6%,
COc1cc(C(=O)N2CCN(S(=O)(=O)c3ccc(C(C)C)cc3)CC2)ccc1OCC(=O)N1CCOCC1,-23.8%,
CC(=O)N1CCc2ccc(N)cc21,0.538%,
CC(=O)N(O)CCCCCNC(=O)CCC(=O)N(O)CCCCCNC(=O)CCC(=O)N(O)CCCCCNC(=O)CCC(=O)O,-1.74%,
Cc1ccc(-c2cc(=O)c3ccc(Cl)cc3[nH]2)cc1,-0.0496%,
OC(COc1ccccc1)CN1CCN(c2cccc(Cl)c2)CC1 (configuration not stated),6.18%,
CCOc1ccc2nc(NC(=O)c3cc([N+](=O)[O-])ccc3N3CCOCC3)sc2c1,0.212%,
CC(=O)Oc1ccc2c(c1)C(=O)c1ccccc1C2=O,-16.9%,
CC(=O)Nc1ccc(C(=O)Nc2cc(S(=O)(=O)N3CCOCC3)ccc2N2CCOCC2)cc1,-2.34%,
CC(C(=O)N1CCc2ccccc21)N(C)CC(=O)Nc1ccc(F)cc1 (configuration not stated),24%,
O=C(Cc1ccc(Cl)cc1)c1ccccc1,-2.09%,
c1ccc2cc3c(NCCN4CCOCC4)ccnc3cc2c1,,10.3 µM (active)
CCOC(=O)c1cnc2sccn2c1=O,,14.6 µM (active)
Cc1cc(=O)oc2cc(OCCC[n+]3ccccc3)ccc12,-9.83%,
Cc1cc(Nc2cc(N3CCN(C)CC3)nc(Sc3ccc(NC(=O)C4CC4)cc3)n2)n[nH]1,,0.259 µM (active)
COc1cccc(CNC(=O)C(=O)NCCC2CCCCN2S(=O)(=O)c2ccc(C)cc2)c1 (configuration not stated),,15.8 µM (active)
CC(C)n1cnc2c(NCc3ccccc3)cc(OCC3CCN(C)CC3)cc21,9.3%,
O=C(CC(O)(C(F)(F)F)C(F)(F)F)Nc1ccc(Cl)c(Cl)c1,,14.6 µM (active)

Compound,re-replication activation,Potency
N#CCc1c[nH]c2ccc([N+](=O)[O-])cc12,-4.91%,
COc1ccc(/C=N/NS(=O)(=O)c2ccc(NC(C)=O)cc2)cc1,1.07%,
C=CCn1c(SCc2ccccc2)nc2c1c(=O)[nH]c(=O)n2C,3.01%,
O=C(O)c1ccc(S(=O)(=O)c2ccccc2)s1,2.18%,
CC(C)(O)c1ccccc1CC[C@H](SCC1(CC(=O)O)CC1)c1cccc(/C=C/c2ccc3ccc(Cl)cc3n2)c1,2.31%,
OCC1(CO)CC2(C1)CC(CO)(CO)C2,-2.65%,
O=C1c2cccc3cc(Br)cc(c23)C(=O)N1Nc1ccccc1,-1.37% [at 9.22 µM],
Cc1ccccc1C1CC(c2cccs2)=NN1S(C)(=O)=O (configuration not stated),-1.96%,
CCOC(=O)C1=C(CN2CCCCCC2)NC(=O)NC1c1cccc([N+](=O)[O-])c1 (configuration not stated),-5.96%,
CNC(=S)NNC(=O)c1oc2nc(-c3ccccc3)cc(-c3ccco3)c2c1N,,14.6 µM (active)
O=C1CC(c2ccccc2)C(=O)N2C(=O)CC(c3ccccc3)C(=O)N12 (configuration not stated),-19.3%,
Cc1ccc(C(=O)NC(=S)NCCN2CCOCC2)cc1,0.443%,
CCOc1cc(NC(=O)c2ccccc2C(=O)O)c(OCC)cc1NC(=O)c1ccccc1F,6.97%,
O=C(CCc1nc2ccccc2c(=O)[nH]1)OCC(=O)c1cccc(Cl)c1,6.23%,
Cc1ccc(NC(=O)CN(C)C(=O)c2ccc(Cl)c(S(=O)(=O)NCc3ccco3)c2)cc1,-11.7%,
CC(=O)Nc1ccc(NC(=O)C(C)OC(=O)c2ccccc2C(=O)c2ccc(Cl)c([N+](=O)[O-])c2)cc1 (configuration not stated),,16.4 µM (active)
COc1ccc(S(=O)(=O)N(C)C[C@H]2Oc3c(NC(=O)Nc4ccc5c(c4)OCO5)cccc3C(=O)N([C@H](C)CO)C[C@@H]2C)cc1,7.42%,
Cc1cc(C)nc(SCC(=O)c2ccc(Cl)cc2)n1,-3.92%,
CC1CCCCC12NC(=O)N(CC(=O)OCc1c(F)cccc1Cl)C2=O (configuration not stated),-2.6%,
C=CCn1c(=O)n(C)c2c(=O)n(C)c(=O)n(C)c21,-9.28%,
Cc1ccnc(NC(=O)c2ccco2)n1,-1.17%,
CCCCCCc1ccc(O)cc1O,0.114%,
Nc1ccc2nc3c(=O)[nH]c(=S)[nH]c3nc2c1,,4.61 µM (active)
